# Results taken from the supplement of paper PMC13380429.
# Unmarked numbers belong to inactive results.
# Test system: Vero E6 infected with SARS-CoV-2
# Assay: inhibition of SARS-CoV-2 cytopathic effect; higher = more antiviral protection, active = above 15
# Details: 48 h
Structure (SMILES),inhibition of SARS-CoV-2 cytopathic effect (1 nM) [%],inhibition of SARS-CoV-2 cytopathic effect (8.33 nM) [%],inhibition of SARS-CoV-2 cytopathic effect (100 nM) [%],inhibition of SARS-CoV-2 cytopathic effect (833.33 nM) [%],inhibition of SARS-CoV-2 cytopathic effect (10000 nM)
O=C(NCc1ccc2c(c1)OCO2)c1c(Cl)cccc1Cl [alda-1],-2.37,0.82,-2.66,-5.92,-3.23%
O=CN1CCC(C(=O)NCCN2CCC(=C3c4ccccc4C=Cc4ccccc43)CC2)CC1,1.02,0.48,0.42,-2.21,1.23%
CCOC(=O)OC(C)OC(=O)[C@@H]1N2C(=O)[C@@H](NC(=O)[C@H](N)c3ccccc3)[C@H]2SC1(C)C (stereo not given in full) [bacampicillin],8.5,1.16,-0.89,-1.91,-2.49%
CCCCN(CCCC)C(=O)CN1C[C@H](c2ccc3c(c2)OCO3)[C@@H](C(=O)O)[C@@H]1c1ccc(OC)cc1 [atrasentan],0.53,1.72,1.15,2.37,1.46%
CN(C)c1ccc(/C=C2\C(=O)Nc3ccccc32)cc1,2.81,-0.37,1.44,2.25,0.95%
CCC(=O)[C@@]1(C)[C@H](C)C[C@H]2[C@@H]3CCC4=CC(=O)C=C[C@]4(C)[C@H]3[C@@H](O)C[C@@]21C [rimexolone],-1.78,-0.66,-2.92,0.22,-2.54%
O=C(CCCN1CCC(O)(c2ccc(Br)cc2)CC1)c1ccc(F)cc1 [bromperidol],3.91,3.53,2.65,-0.17,-3.61%
CC[C@]12CCCN3CCc4c(n(c5ccccc45)[C@@](O)(C(=O)OC)C1)[C@@H]32 [vincamine],0.28,2.12,0.98,-2.3,-1.71%
CC(C)Oc1ccc(-c2nc(-c3cccc4c3CC[C@H]4NCCC(=O)O)no2)cc1C#N,-2.71,-1.13,0.51,2.4,-0.03%
COc1ccc(Cl)cc1C(=O)NCCc1ccc(C(=O)O)cc1 [meglitinide],2.2,0.5,1.3,0.11,1.33%
CCCNC(C)C(=O)Nc1ccccc1C (stereo not given) [prilocaine],3.07,-1.58,-0.81,2.12,2%
N[C@@H](C[C@@H](F)C(=O)O)C(=O)O,0.4,1.43,2.09,-2.92,-1.49%
CS(=O)(=O)c1ccc(-c2cnc(NCc3ccco3)n3cnnc23)cc1,4.45,2.39,0.36,-0.76,-0.13%
CCN1CCN(Cc2ccc(C(=O)Nc3ccc(C)c(Oc4ccc5c(c4)CC(=O)N5)c3)cc2C(F)(F)F)CC1,-1.15,-1.24,1.47,3.18,56% (active)
CC(C)NC[C@@H](C(=O)N1CCN(c2ncnc3c2[C@H](C)C[C@H]3O)CC1)c1ccc(Cl)cc1,-0.34,-0.39,-0.29,2.69,1.98%
O=C(O)CCn1c2c(c3ccccc31)C[C@H](NS(=O)(=O)c1ccc(F)cc1)CC2 [ramatroban],-0.49,0.09,0.01,0.06,2.02%
COc1cc(C(C)=O)ccc1OCCCN1CCC(c2noc3cc(F)ccc23)CC1 [iloperidone],-1.11,-0.19,0.99,-0.53,-3.95%
N=C1NC(=O)/C(=C/c2ccc(O)cc2)S1 [mirin],-0.65,0.66,-0.71,-3.88,1.33%
